# High-throughput results deposited in PubChem by several laboratories.
# PrPC TRFRET: cell surface PrPC inhibition, primary TR-FRET screen. TR-FRET read-out. 370,000 tested, 0.43% active. inhibition, % at 13.8 µM. P04156; in the data active = inhibition above about 24%
# BJeLR viability: kills HRASV12-expressing BJeLR cells; BJeLR (HRASV12) viability, CellTiter-Glo ATP luminescence, 48 h; inhibition, % (test concentration not listed); 300,000 tested, 0.17% active; AID 1554; in the data active = inhibition above about 50%
# RN4220 kill: kills Staphylococcus aureus RN4220; S. aureus RN4220 growth, OD600, 16 h; inhibition, % (test concentration not listed); 330,000 tested, 0.33% active; AID 1259311; in the data active = inhibition above about 85%
# Sa ugtP lethal: growth inhibition of S. aureus ugtP deletion strain; S. aureus RN4220 ugtP deletion, OD600 growth, 16 h; growth inhibition, % (concentration not given with the values); 330,000 tested, 0.54% active; in the data active = growth inhibition above about 68%
# PrPC TRFRET cf: cell surface PrPC inhibition, TR-FRET confirmation; 1,500 tested, 65% active; shares compounds with PrPC TRFRET; cell surface PrPC level; inhibition, % at 13.8 µM; in the data active = inhibition above about 25%
# LD9 cytotox: counter-screen for PrPc inhibitors: cytotoxicity in LD9 cells. shares compounds with PrPC TRFRET. luminescence viability. inhibition, % at 13.8 µM. 1,500 tested, 29% active. AID 743201; in the data active = inhibition above about 9.5%
# A number is an active result; i = inactive; nt = no result given. Compounds with a hit are over-represented: about 0.95% of the library has one in this group of screens.
SMILES,PrPC TRFRET,BJeLR viability,RN4220 kill,Sa ugtP lethal,PrPC TRFRET cf,LD9 cytotox
COCCCN1C(=O)C(=O)C(=C(O)c2ccc(OC(C)C)c(C)c2)C1c1ccncc1 (configuration not stated),nt,nt,i,i,nt,nt
COc1ccc(-c2ccc(C#N)c(SCC(=O)NCCc3ccccc3)n2)cc1OC,nt,nt,i,i,nt,nt
Cn1c2ccccc2c(=O)c2ccc(C#Cc3ccc(N)cc3)cc21,28.8,i,i,i,52.7,19.0
NC(=O)c1nn(-c2cccc(Cl)c2)c(=O)cc1O,49,i,i,i,49,i
CC(=O)Nc1ccc(S(=O)(=O)NCc2ccc3c(c2)cc(C)n3C)cc1,34.5,i,i,i,i,i
COc1ccc(/C=C/C(=O)NCCn2c(C)cc3ccccc32)cc1OC,63.8,i,i,i,i,i
CCO[C@H]1OC(C(=O)NCc2nc3ccccc3[nH]2)=C[C@@H](C2CCCCC2)[C@@H]1CCCO,44,i,nt,nt,25,i
CC(C)(C)C(=O)NNC(=O)COc1ccc2ccccc2c1Br,72.3,i,i,i,70.9,i
N#Cc1ccccc1N1CCN(S(=O)(=O)c2ccc3c(c2)CCC(=O)N3)CC1,i,nt,nt,nt,nt,nt
CC(=O)NC(c1ccc(C(C)C)cc1)c1ccc2cccnc2c1O (configuration not stated),25.8,i,nt,nt,27.5,21.6
O=C(NN=Cc1cccs1)c1ccccn1,nt,nt,i,i,nt,nt
CSc1ncccc1C(=O)Nc1nc(C(C)(C)C)cs1,26.6,i,i,i,26.6,i
COc1ccc(C2CC(=O)C=C(c3cccc(CO)c3)C2)cc1 (configuration not stated),nt,nt,i,i,nt,nt
CC(=NNC(=O)c1ccc(C)cc1C)c1ccc(-n2ccnc2)cc1,nt,nt,i,i,nt,nt
Cc1ccc(NC(=O)c2ccc(Nc3c([N+](=O)[O-])cc([N+](=O)[O-])cc3[N+](=O)[O-])cc2)cc1,24.8,i,i,i,i,36.7
Cc1ccc(Cc2c(-c3ccco3)nc3ccc(Br)cn23)cc1,34,nt,nt,nt,57,i
Cc1c(C(=O)NCc2ccc3c(c2)cc(C)n3C)cccc1[N+](=O)[O-],34,i,i,i,i,i
CC1CCCC(C)N1C(=O)CSc1nnc(COc2ccccc2)n1-c1ccccc1 (configuration not stated),37.1,i,i,i,34.3,i
CC(Cn1nc([N+](=O)[O-])cc1C)=NNC(=O)c1ccc(C(C)(C)C)cc1,nt,nt,i,i,nt,nt
NCCCNc1nc(N)c([N+](=O)[O-])c(NC2CCCCC2)n1,66,i,nt,nt,79,25
Cc1ccc(Nc2nc(N)nc(CCl)n2)cc1,i,i,i,i,nt,nt
COc1cccc(Nc2nc(N)nc(CCl)n2)c1,i,i,i,i,nt,nt
COc1ccc(C=NNC(=O)c2cccc([N+](=O)[O-])c2)cc1Cn1cc([N+](=O)[O-])cn1,nt,nt,i,i,nt,nt
Cc1cc2cc(CNS(=O)(=O)c3ccc4ccccc4c3)ccc2n1C,43.2,i,i,i,37.0,i
CCc1cc2cccc(C)c2nc1SCC(=O)NNC(=O)c1ccco1,71,i,i,i,98,i
SMILES,PrPC TRFRET,BJeLR viability,RN4220 kill,Sa ugtP lethal,PrPC TRFRET cf,LD9 cytotox
Cc1ccc(C(=O)Nc2nc(-c3ccccn3)cs2)cc1S(=O)(=O)N1CCOCC1,25,nt,i,i,i,i
COC(=O)C1=C(c2cccc(OCc3ccccc3)c2)CC2CCC1N2C(=O)NCc1ccc(N(C)C)cc1 (configuration not stated),nt,nt,i,i,nt,nt
COC(=O)c1oc2ccc(Br)cc2c1NC(=O)CCN1CCOCC1,i,i,i,i,nt,nt
COc1cc2ccccc2cc1C(=O)Nc1ccc(Cc2ccncc2)cc1,30,i,i,i,i,19
CCOC(=O)Cc1csc(NC(=O)c2cc3c(s2)CCCC3)n1,30,i,i,i,25,i
CCOCCOC(=O)c1[nH]c2c(c1C)C(=O)CC(c1cc(OC)c(OC)c(OC)c1)C2 (configuration not stated),i,i,i,i,nt,nt
O=C(COc1ccc2ccccc2c1Br)NNC(=O)Nc1ccccc1,i,i,i,i,nt,nt
COc1cc(C(=O)N[C@@H](C)C(=O)N2CCC3(CC2)NCCc2[nH]cnc23)cc(OC)c1OC,24.7,i,i,i,i,i
O=C(O)CC1c2ccc(C(F)(F)F)cc2S(=O)(=O)N1Cc1ccccc1 (configuration not stated),nt,nt,i,i,nt,nt
CC(=NNc1ccccn1)c1ccc(C#N)cc1,nt,nt,i,i,nt,nt
CC(NC(=O)NNC(=O)c1ccncc1)(C(F)(F)F)C(F)(F)F,i,i,i,i,nt,nt
Cc1cc(N2C(=O)C(O)=C(C(=O)c3ccc(C)o3)C2c2cccc(Cl)c2)no1 (configuration not stated),i,nt,nt,nt,nt,nt
Cc1csc(NC(=O)c2cc3c(s2)CCCCC3)n1,25,i,i,i,i,i
